# Screening results deposited in PubChem by National Center for Advancing Translational Sciences (NCATS).
# A selection: hits, their analogues and other compounds. The true share with any hit is near 2.5%.
# Pol eta inh = qHTS for Inhibitors of Polymerase Eta. DNA polymerase eta (Homo sapiens), Q9Y253. recombinant Pol eta, fluorescent DNA replication assay. Potency, µM (titrated, usually from 114 µM), most hits filed as inhibitors. 1.2% of 390,000 active. AID 588591, 2011
#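 Pol eta at 10 nM preincubated with compounds 15 min at room temperature; reaction started with fluorescent substrate (50 nM final) and read kinetically at 0 and 10 min.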
# L3MBTL1 block = qHTS Assay for the Inhibitors of L3MBTL1 | Lethal(3)malignant brain tumor-like protein 1 (Homo sapiens), Q9Y468 | AlphaScreen L3MBTL1–H3K9me1 peptide binding | Potency, µM (doses to about 57.1 µM), usual class: inhibitors | 0.66% of 230,000 active | AID 485360, 2010; further: nearly all actives have a fitted effect of over 60% in size
#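 Read-out is AlphaScreen signal from streptavidin donor and nickel chelate acceptor beads (10 ug/mL final each) bridging L3MBTL1 (50 nM) and biotinylated K9-monomethylated H3(1-15) peptide (75 nM), after 30 min compound exposure at room temperature.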
# POLK inh = qHTS for Inhibitors of Polymerase Kappa; 0.53% of 400,000 active; Potency, µM (highest dose often 107 µM), usual class: inhibitors; AID 588579, 2011; purified Pol kappa, fluorescent DNA synthesis assay, 10 min; DNA polymerase kappa (Homo sapiens), Q9UBT6
#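 Here, compound and 10 nM enzyme are combined for 15 min at room temperature; adding 50 nM substrate (final) starts DNA synthesis, tracked by fluorescence at 0 and 10 min against buffer-only wells.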
# Pol beta inh = qHTS Assay for Inhibitors of DNA Polymerase Beta; Pol beta primer extension/strand displacement, fluorescence kinetic; 1.3% of 340,000 active; Potency, µM (titrated, usually from 114 µM), actives largely listed as inhibitors; AID 485314, 2010
#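 Enzyme-only controls used 10 nM Pol beta; buffer lacking enzyme served as negative control. Compound preincubated 15 min, then 50 nM substrate added; 0 and 10 min reads at room temperature.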
# Pol iota inh = qHTS for Inhibitors of Polymerase Iota | DNA polymerase iota (Homo sapiens), Q9UNA4 | Pol iota fluorescent replication assay, 10 min | Potency, µM (highest dose often 115 µM), actives largely listed as inhibitors | 1% of 390,000 active | AID 588590, 2011
# Target sequence (Q9UNA4 whole entry, looked up): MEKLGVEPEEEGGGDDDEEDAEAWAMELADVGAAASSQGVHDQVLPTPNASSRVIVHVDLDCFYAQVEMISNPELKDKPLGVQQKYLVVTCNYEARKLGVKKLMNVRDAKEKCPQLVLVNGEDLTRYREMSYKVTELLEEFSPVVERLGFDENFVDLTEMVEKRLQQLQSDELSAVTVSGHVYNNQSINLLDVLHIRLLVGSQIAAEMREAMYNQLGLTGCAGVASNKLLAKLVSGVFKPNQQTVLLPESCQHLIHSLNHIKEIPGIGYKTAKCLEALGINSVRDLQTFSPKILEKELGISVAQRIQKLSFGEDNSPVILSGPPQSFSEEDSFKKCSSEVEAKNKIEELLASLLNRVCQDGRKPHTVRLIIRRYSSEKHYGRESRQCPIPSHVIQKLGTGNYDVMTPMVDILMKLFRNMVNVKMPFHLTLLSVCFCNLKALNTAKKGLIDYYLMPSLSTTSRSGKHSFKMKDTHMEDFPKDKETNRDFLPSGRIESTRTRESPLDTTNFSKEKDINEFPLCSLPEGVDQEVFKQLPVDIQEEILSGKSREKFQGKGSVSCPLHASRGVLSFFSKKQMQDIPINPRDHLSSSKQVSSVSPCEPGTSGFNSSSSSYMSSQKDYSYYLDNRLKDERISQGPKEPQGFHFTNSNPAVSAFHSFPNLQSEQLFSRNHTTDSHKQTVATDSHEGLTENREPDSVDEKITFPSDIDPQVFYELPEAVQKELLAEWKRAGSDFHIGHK
#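 Pol iota at 10 nM preincubated 15 min with compounds at room temperature; reaction started with fluorescent substrate, 50 nM final. Fluorescence read kinetically at 0 and 10 min; buffer-only wells as negative control.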
# APE1 inh = qHTS Assay for Inhibitors of the Human Apurinic/apyrimidinic Endonuclease 1 (APE1). Potency, µM (series often up to 65.8 µM), actives largely listed as inhibitors. AID 2517, 2012. 0.35% of 350,000 active. recombinant APE1, TAMRA/BHQ-2 abasic DNA cleavage fluorescence. DNA repair nuclease/redox regulator APEX1 (Homo sapiens), P27695; further: nearly all actives have a fitted effect of over 55% in size
#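 Incision of a quenched TAMRA/BHQ-2 THF abasic-site duplex (50 nM) by 0.75 nM APE1, after 15 min compound preincubation, measured as fluorescence increase over three 60 s reads. Values normalized to buffer, DMSO and NSC13755 control wells.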
# Numbers stand for hits; - = inactive; ? = inconclusive; . = not tested or not shown; [ ] = another dose, or the depositor's remark. The call rests on the fitted dose curve; in most records, active means well fitted curve in the direction sought with a large enough effect; inconclusive means small, poorly fitted or top-dose-only effect, or another doubt; inactive means no such curve, though single readings can be large; an effect the other way counts as inactive or inconclusive.
SMILES,Pol eta inh,L3MBTL1 block,POLK inh,Pol beta inh,Pol iota inh,APE1 inh
CC1=NN(c2ccccc2)C(=O)/C1=C\c1cc(C)n(-c2ccccc2)c1C,-,-,-,-,-,-
COC(=O)CCCC1=CC2=CC(=O)C(C)(OC(=O)c3cccs3)C(=O)C2=CN1CCc1c[nH]c2ccccc12 (configuration not stated),-,.,?,-,50µM,-[12.4 µM]
C=C(C)C(=O)Nc1cccc(C2=NOC3(C2)C[C@@H](C(N)=O)N(C(=O)c2ccc(Cl)cc2)C3)c1 (some centres not stated),4.5µM,.,35µM,8.9µM,35µM,?
Cc1nn(Cc2ccc(Cl)cc2)c(C)c1NC(=O)CCCn1nc([N+](=O)[O-])c(Cl)c1C,-,-,-,89.1µM,-,?
Cc1cnc2c3c(cc(Cl)c2c1)-c1ccccc1S(=O)(=O)N3,.,.,79.4µM,.,28.2µM,.
CCOc1ccc(C(=O)NC(=S)Nc2cccc(S(=O)(=O)NC3=NCCC3)c2)cc1,-,-,-,-,-,-
CCN(c1cc(C)cc(C)c1)S(=O)(=O)c1nnc(NC(=O)c2ccccc2C)s1,-,.,-,-,-,.
CCN(CC)Cc1cc2[nH]c3c4ccc(Cl)cc4ncc3c2cc1OC,-,.,?,50µM,?,?
COC(=O)c1ccc(CSc2nnc(NC(=O)C3CC(=O)N(c4ccc5c(c4)OCCO5)C3)s2)cc1 (configuration not stated),?,?,-,28µM,?,-
O=C1CC(c2ccc3c(c2)OCO3)c2ccc(O)cc2O1 (configuration not stated),.,.,-,.,.,-
COCCCNC(=O)c1ccc(Cn2c(=O)c3ccccc3n(CC(=O)Nc3ccc(C)cc3C)c2=O)cc1,-,.,-,-,?,.
O=S(=O)(c1ccc(Br)cc1)c1nc(-c2cccs2)oc1SCc1ccc(F)cc1,-,.,-,-,-,.
COc1ccccc1-n1c(=O)c(C#N)c(-c2ccc([N+](=O)[O-])cc2)c2cc(C(=O)c3cc(F)ccc3O)cnc21,-,-,-,-,-,-
Cc1nn(CC(=O)NCCc2cccs2)c(=O)c2nn(-c3ccccc3)c(C)c12,-,.,-,?,35.5µM,-
Cn1c(N)c(C(=O)COC(=O)c2ccc([N+](=O)[O-])o2)c(=O)n(C)c1=O,89.1µM,-,-,-,50.1µM,-
Cc1cccc(Nc2nc(N)c([N+](=O)[O-])c(N3CCN(C)CC3)n2)c1,-,-,-,-,-,-
CCNc1nc(NCC)n2c(SCC(=O)Nc3cccc(F)c3)nnc2n1,?,-,?,.,45µM,12µM
O=C(COC(=O)c1ccc([N+](=O)[O-])cc1Cl)NCc1ccco1,-,-,-,.,-,-
Cc1cc2c(c(=O)n1-c1ccccc1)C1O[C@](c3ccsc3)(Cc3cc(C#N)ccc31)O2,.,.,.,8.9µM,.,-[12.4 µM]
CCOC(=O)NNc1ccc2nonc2c1[N+](=O)[O-],10µM,32µM,?,45µM,10µM,?
COc1ccc2ccccc2c1/C=N/Nc1ccc(Cl)c(C(=O)O)c1,44.7µM,.,?,-,?,-
CCOc1cccc(C2C=C(c3ccc4c(c3)OCO4)NC(c3ccc(Br)cc3)N2)c1O (configuration not stated),.,.,-,.,-,.
COc1cccc(CNC(=O)CCc2c(C)c3cc4c(C)coc4c(C)c3oc2=O)c1,?,.,-,25µM,?,.
Cc1ccc(NC(=O)c2cc3c([nH]c2=O)CC(C)(C)CC3=O)cc1,.,.,-,.,?,.
CNC(=O)COc1ccc(Nc2nnc(-c3ccc(C)c(S(N)(=O)=O)c3)c3ccccc23)cc1,40µM,.,-,-,-,-
SMILES,Pol eta inh,L3MBTL1 block,POLK inh,Pol beta inh,Pol iota inh,APE1 inh
O=C(O)c1ccc(Nc2nc3ccccc3c3nncn23)cc1,-,.,-,-,-,.
C(=C\c1c[nH]c2ccccc12)/c1nccc2ccccc12,.,.,-,.,-,.
Cc1cccc(C)c1NC(=O)C(=O)NCC(c1cccnc1)N1CCc2ccccc21 (configuration not stated),-,.,-,-,-,.
O=C1/C(=C\c2ccco2)SC(=S)N1C1CCCCC1,.,-[2.29 µM],.,44.7µM,.,-
C/C1=C2/[N-]C(C(CC(N)=O)[C@@]2(C)CCC(=O)NCC(C)OP(=O)([O-])O[C@H]2[C@@H](O)[C@@H](n3cnc4cc(C)c(C)cc43)O[C@@H]2CO)[C@]2(C)N=C(/C(C)=C3N=C(/C=C4N=C1C(CCC(N)=O)C\4(C)C)[C@@H](CCC(N)=O)[C@]\3(C)CC(N)=O)[C@@H](CCC(N)=O)[C@]2(C)CC(N)=O.CC(=O)O.[Co] (some centres not stated),.,.,-[19.4 µM],.,.,.
COc1ccccc1NS(=O)(=O)c1ccc(C(=O)OCC(=O)NCc2ccco2)cc1,?,?,-,15.8µM,?,?
COc1cccc(=O)c2c(C)n(C)c(C)c12,?,?,?,25µM,40µM,-
Cc1c(C(=O)N2CCN(c3ccccn3)CC2)oc2ccccc12,-,-,-,-,-,-
CCCCC/C=C\C\C=C/C=C/C=C/[C@@H](SCC(NC(C)=O)C(=O)O)[C@@H](O)CCCC(=O)O (some centres not stated),.,.,-[19.4 µM],.,.,-
Cc1cc(C)cc(NC(=O)CCc2nc3sc4c(c3c(=O)[nH]2)CCCC4)c1,20µM,?,?,.,45µM,-
CCCCCCCCCCCCCC[C@@H](O)[C@@H](O)[C@H](CO)NC(C)=O,.,.,-[12 µM],.,.,-
C=CCOc1ccc(/C=C2\SC(=S)N(NS(=O)(=O)c3ccccc3)C2=O)cc1,25µM,.,-,?,?,-
C[C@@H]1NC(=O)c2cc([N+](=O)[O-])cc(I)c2OCC[C@@H](C(N)=O)NC(=O)[C@H](CCCCN)NC1=O,-,-,-,-,-,-
C#CCNC(=O)C1=C[C@@H](c2ccc(C#C)cc2)C[C@@H](OCCCCO)O1,25µM,.,?,.,50µM,.
CCOc1ccc(NC(=O)CC2C(=O)N(c3ccccc3)C(=O)N2Cc2ccc3c(c2)OCO3)cc1 (configuration not stated),-,.,-,-,-,.
